Measurements taken from PubChem BioAssay (NCATS).
Values joined by “and” are separate entries in the source; they are usually repeats but may differ in a detail not shown here. Equal values may be shown once. Results filed as inconclusive are left out. Some compounds were tested as several samples or in several runs, with calls that do not always agree. Active and inactive are the calls of the source. Calls come from the whole dose curve; as a rule, active = well fitted inhibition curve with a large enough effect; inconclusive = small, poorly fitted or top-dose-only effect; inactive = flat fitted curve, though single readings scatter.

Assay: Drug repurposing screens with cells derived from glioblastoma tumor samples (AID 1345199); note: nearly all actives have a fitted effect of over 40% in size
Conditions: GBM patient neurospheres viability, ATP luminescence, 48 h
Protocol: CD133+ cells were isolated from GBM patient biopsies and cultured as neurospheres. Neurospheres from four patients were used to screen the NCATS pharmaceutical collection (NPC) library of approved drugs and bioactive compounds. […] The neurospheres were incubated with drugs for 48 hours in 1536-well format, then assayed with an ATP content cell viability assay. […] These hits were cherry picked to confirm activity in the four original GBM lines screened plus three other slower growing GMB lines (unable to yield enough cells for a full primary screen). Variable activities of the confirmed primary hits in the different GBM patient lines were observed. The patient line 206 responded to the greatest number of compounds and line 923 responded to the least amount of active compounds.

[1] = at 45.9 µM (top of the series), tumour line B
[2] = at 45.9 µM (top of the series), tumour line D
[3] = at 46.1 µM (top of the series), tumour line C
[4] = at 46 µM (top of the series), tumour line A
% is set by controls: 0 for no effect and ±100 for the full control effect; potency is the fitted concentration of half-maximal effect.

For `CO/N=C(/C(=O)N[C@@H]1C(=O)N2C(C(=O)[O-])=C(C[n+]3ccn4ncccc43)CS[C@H]12)c1nsc(N)n1`, the activity, negative = cell killing [1] was -6.03% (inactive) and -3.53% (inactive), the activity, negative = cell killing [2] was -11.1% (inactive) and -14% (inactive) and the Potency (tumour line A) was 8.91 µM (active).
In the case of `CCCCC/C=C\C/C=C\CCCCCCCC(=O)NC(C)c1ccccc1` (stereo unspecified), the activity, negative = cell killing [1] is reported as -3.69% (inactive), the activity, negative = cell killing [2] is reported as -27.1% (inactive) and the activity, negative = cell killing [3] is reported as -9.18% (inactive). The Potency (tumour line A) was 11.2 µM (active).
In the case of `Cc1ccccc1N1CCN(CCc2nnc3n2CCCC3)CC1`, the activity, negative = cell killing [1] is reported as -2% (inactive) and the activity, negative = cell killing [3] is reported as 19.6% (inactive).
With `CN1CCC(=C2c3ccccc3CCc3cccnc32)CC1` the activity, negative = cell killing [1] was -11.9% (inactive), the activity, negative = cell killing [2] was -28.7% (inactive) and the activity, negative = cell killing [3] was -24% (inactive). The Potency (tumour line A) was 11.2 µM (active).
With `O=P(O)(O)OCC(O)CO` (stereo unspecified) the activity, negative = cell killing [1] was -9.32% (inactive), the activity, negative = cell killing [2] was 5.18% (inactive) and the activity, negative = cell killing [4] was -22.7% (inactive). For the same molecule, the activity, negative = cell killing [3] was -0.918% (inactive).
For `O=C(CCCCCCCCC#CI)Oc1ccccc1`, the activity, negative = cell killing [1] was -16.2% (inactive), the activity, negative = cell killing [2] was -0.884% (inactive) and the activity, negative = cell killing [4] was -21.9% (inactive). For the same molecule, the activity, negative = cell killing [3] was -10.1% (inactive).
With `CC(=O)N(CC(O)CO)c1c(I)c(C(=O)NCCO)c(I)c(C(=O)NCC(O)CO)c1I` (stereo unspecified) the activity, negative = cell killing [1] was -10.8% (inactive), the activity, negative = cell killing [2] was 12.9% (inactive) and the activity, negative = cell killing [3] was -5.5% (inactive).
In the case of `C[C@@H](C1=C(CCN(C)C)Cc2ccccc21)c1ccccn1`, the activity, negative = cell killing [1] is reported as -18.9% (inactive), the activity, negative = cell killing [3] is reported as -5.63% (inactive) and the Potency (tumour line A) is reported as 17.8 µM (active).
In the case of `C[N+]1(CC2COC(c3ccccc3)(c3ccccc3)O2)CCCCC1` (stereo unspecified), the activity, negative = cell killing [1] is reported as -10.9% (inactive), the activity, negative = cell killing [2] is reported as -20.2% (inactive) and the activity, negative = cell killing [3] is reported as -16.6% (inactive).
For `CCOC(=O)[C@H](CCc1ccccc1)N[C@@H](C)C(=O)N(CC(=O)O)C1Cc2ccccc2C1`, the activity, negative = cell killing [1] was -1.19% (inactive), the activity, negative = cell killing [2] was -9.08% (inactive) and the activity, negative = cell killing [3] was 19.3% (inactive).
In the case of `Nc1ccc2cc3ccc(N)cc3nc2c1`, the activity, negative = cell killing [3] is reported as -19.3% (inactive), the Potency (tumour line A) is reported as 22.4 µM (active) and the Potency (tumour line B) is reported as 14.1 µM (active). The Potency (tumour line D) was 7.94 µM (active).
With `CN1C(=O)c2ccccc2C1=O` the activity, negative = cell killing (at 91.6 µM (top of the series), tumour line A) was -18.9% (inactive), the activity, negative = cell killing (at 91.6 µM (top of the series), tumour line B) was -9.87% (inactive) and the activity, negative = cell killing (at 91.6 µM (top of the series), tumour line D) was -20.8% (inactive). The activity, negative = cell killing (at 99.2 µM (top of the series), tumour line C) was 6.36% (inactive).
